# Compounds with a hit are over-represented: about 6% of the library has one in this group of screens.
# D1 antagonist – antagonists of human D1 dopamine receptor; P21728; activity change, negative = inhibition, % at 10 µM; HEK293 TREx D1 cells, calcium flux, dopamine EC80; stronger effect = lower value; AID 504652; actives 3.2% (n = 360,000); in the data active means activity change below about -30%
# Target sequence (P21728 whole entry, looked up): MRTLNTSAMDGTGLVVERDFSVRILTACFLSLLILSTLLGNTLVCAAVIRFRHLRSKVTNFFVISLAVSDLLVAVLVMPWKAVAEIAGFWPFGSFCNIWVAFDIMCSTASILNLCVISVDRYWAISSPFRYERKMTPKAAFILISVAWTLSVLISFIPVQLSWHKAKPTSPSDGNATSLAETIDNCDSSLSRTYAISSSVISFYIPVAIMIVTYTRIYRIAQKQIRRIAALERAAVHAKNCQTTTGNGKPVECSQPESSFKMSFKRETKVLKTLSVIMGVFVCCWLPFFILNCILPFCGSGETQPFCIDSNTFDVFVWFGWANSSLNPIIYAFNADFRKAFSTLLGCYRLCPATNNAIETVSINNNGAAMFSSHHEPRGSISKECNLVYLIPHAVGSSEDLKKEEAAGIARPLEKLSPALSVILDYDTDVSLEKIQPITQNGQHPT
#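 After overnight tetracycline induction at 30 C, force-coupled D1 HEK293 cells took up a no-wash calcium dye at room temperature. Compounds were added and monitored 180 s, and the response to EC80 dopamine was then recorded.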
# D1 ag – agonists of human D1 dopamine receptor; HEK293 T-REx D1 cells, calcium flux, agonist mode; actives 1% (n = 360,000); activation, % at 2 µM; AID 504660; P21728; in the data active means activation above about 30%
#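 Tetracycline-induced HEK293 TREx D1 cells, force-coupled to calcium signalling, were dye-loaded with a no-wash calcium kit. Compound was pin-added after a 10 s baseline. Fluorescence was read kinetically at 1 cycle/s for 180 s, with calcium rises flagged as agonism.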
# D1 PAM – human D1 dopamine receptor positive modulation. HEK293 TREx D1 cells, calcium flux, dopamine EC20 potentiation. potentiation, % at 10 µM. AID 504651. actives 0.036% (n = 360,000). P21728; in the data active means potentiation above about 30%
# D3 antag – D3 dopamine receptor (human) antagonism. P35462. D3R cells, DiscoveRx beta-arrestin luminescence, antagonist mode; stronger effect = lower value. max response, negative = inhibition, %. actives 2.5% (n = 360,000); in the data active means max response below about -50%
#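 Cells expressing the human receptor were seeded at 1500 cells/well, incubated overnight at 37 degrees C in 5% CO2, then exposed to library compounds with dopamine controls for 90 minutes at 37 degrees C before luminescent detection.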
# D3 ag – activates the human D3 dopamine receptor; P35462; D3R DiscoveRx beta-arrestin cells, luminescence, 90 min; max activation, %; actives 0.58% (n = 410,000); AID 652048; in the data active means max activation above about 30%
#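 Cells at 1500/well, incubated overnight, then treated with pinned compounds (dopamine as control) for 90 min at 37 degrees C. DiscoveRx reagent added for 30 - 60 minutes at room temperature; luminescence read.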
# A number is an active result; – = inactive; ? = inconclusive; · = not tested or not shown; ! = not active in a repeat.
SMILES,D1 antagonist,D1 ag,D1 PAM,D3 antag,D3 ag
CC1=C(C(=O)OC2CCCCCC2)C(c2ccc(C)o2)C2=C(CCCC2=O)N1 (configuration not stated),-33,–,–,–,–
COc1ccc(N2c3ccccc3CN(Cc3ccccc3)CC2Cc2cc(OC)c(OC)c(OC)c2)cc1 (configuration not stated),·,·,·,–,–
O=C(Nc1nnc(C(F)(F)F)s1)c1ccc(Br)s1,-43,37,–,–,–
O=C(NCc1nnc(SCC(=O)N2CCC(Cc3ccccc3)CC2)o1)c1ccccc1F,–,33.3,–,–,–
Cc1ccc(NC(=O)c2ccc(NCCCN3CCC(C)CC3)c([N+](=O)[O-])c2)cc1F,–,–,–,-65,–
COc1ccccc1N1CCN(C(=O)c2cc(-c3ccc4c(c3)OCO4)on2)CC1,–,–,–,–,–
COCCCNCCCCOc1ccccc1-c1ccccc1,-37,–,–,-78,–
Cc1ccc(-c2cc(NC(=O)COc3c(C)cc(C)cc3C)on2)cc1,–,–,–,·,–
COc1ccc(NC(=O)C2CCCN(S(=O)(=O)c3ccc4c(c3)CCCC(=O)N4)C2)c(OC)c1 (configuration not stated),–,–,–,·,–
O=C(N/C(=C\c1cccnc1)C(=O)N1CCC(O)CC1)c1ccccc1,–,–,–,–,–
Cc1ccccc1N1CCN(CCc2nnc3n2CCCC3)CC1,·,·,·,·,35
Cc1cccc(NC(=O)COC(=O)c2c(-c3ccccc3)noc2C)c1,·,·,·,–,–
CCN(Cc1ccccc1)C(=O)CN(c1ccc(OC)cc1)S(=O)(=O)c1c(C)nn(C)c1C,–,–,–,·,–
CN(C)CCNC(=O)Cn1nc(N2CCN(c3ccccc3)CC2)ccc1=O,–,–,–,·,–
N#CN=C(N)c1ccccc1,-56!,–,–,–,–
C=C1C(=O)[C@]23C[C@H]1CC[C@H]2[C@]1(C)[C@@H](OC(C)=O)CC[C@@](C)(C(=O)OC)[C@H]1C[C@@H]3OC(C)=O,·,·,·,-107,–
COc1cc(/C=N/NC(=O)c2ccc(CSc3nc4ccccc4[nH]3)cc2)cc(OC)c1OC,-33,–,–,–,–
C=CCOC(=O)c1[nH]c2c(c1C)C(=O)CC(c1ccco1)C2 (configuration not stated),–,–,–,–,–
COc1ccc(NC2=NCC(Cc3ccc(Br)cc3)S2)cc1 (configuration not stated),–,32,–,?,–
CN1C(=O)CC(N2CCN(Cc3ccc(Cl)cc3)CC2)C1=O (configuration not stated),–,–,–,–,–
O=C(NNC(=O)c1ccc(Cl)c(Cl)c1)c1cccnc1,-74,–,–,–,–
COc1ccc(/C=C2\CN(Cc3ccccc3)C/C(=C\c3ccc(OC)c(O)c3)C2=O)cc1O,–,–,–,-53,–
COc1ccc2[nH]cc(CCNC(=O)c3cnn(-c4ccc(C)cc4)c3C3CCN(C(=O)OC(C)(C)C)CC3)c2c1,–,–,–,·,–
O=C(OCc1cc(=O)n2nc(-c3cccs3)sc2n1)c1ccccc1,–,–,–,·,–
CC(C)c1ccccc1NC(=O)CN(c1ccccc1)S(=O)(=O)N(C)C,–,–,–,·,–
SMILES,D1 antagonist,D1 ag,D1 PAM,D3 antag,D3 ag
COc1cccc(CNC(=O)Cn2c(=O)oc3cc(S(=O)(=O)N4CCCC4)ccc32)c1,-31,–,–,·,–
CC[C@@]1(c2ccccc2)NC(=O)N(C)C1=O,·,·,·,·,–
Cc1cc(OCC(=O)Nc2ccc(N3CCN(C)CC3)cc2)ccc1Cl,-83,–,–,–,–
COc1ccc(CCNC(=S)Nc2ccccc2)cc1,-36.1,–,–,–,–
COc1cccc(CN(Cc2cccnc2)S(=O)(=O)c2ccc(-n3cnnn3)c(C)c2)c1,-32,–,–,–,–
Cc1ccc(/C=C/C(=O)c2ccc([N+](=O)[O-])o2)cc1,–,–,–,-62,–
CCc1cccc(C)c1NC(=O)Cn1cc2c(n1)CCCCC2,–,–,–,·,–
CN1CCN(/N=C/c2ccc(-c3ccc([N+](=O)[O-])cc3Cl)o2)CC1,–,52,–,–,–
OC(CNCCc1ccc(C(F)(F)F)cc1)COC(c1ccccc1)c1ccccc1 (configuration not stated),–,100.6,52.0,–,–
O=C(Nc1ccc([N+](=O)[O-])cc1Cl)c1cc(Cl)ccc1O,-42.1,–,–,–,–
CCN1C(=O)c2ccccc2S(=O)c2ccc(C(=O)N3CCN(c4cccc(Cl)c4)CC3)cc21 (configuration not stated),–,–,–,·,–
COc1ccc(NC(=O)c2cc3c(s2)-c2c(C)cccc2OC3)cc1Cl,–,–,–,·,–
COc1ccccc1CNC(=O)/C=C/c1cc2c(cc1Br)OCO2,-30,–,–,–,–

# Screens deposited in PubChem by National Center for Advancing Translational Sciences (NCATS).
